40 compounds from PubChem BioAssay (NCATS) can be followed below.

Records with an inconclusive call do not appear. A call without a number means that no potency is given here. Activity calls are given as the source filed them. Calls follow the shape of the dose curve; as a rule, active = well fitted inhibition curve with a large enough effect; inconclusive = small, poorly fitted or top-dose-only effect; inactive = flat fitted curve, though single readings scatter.
Potency is read from the fitted curve at half-maximal effect.

Chain of Calcium and integrin-binding protein 1 (Homo sapiens) (Q99828 whole entry, looked up): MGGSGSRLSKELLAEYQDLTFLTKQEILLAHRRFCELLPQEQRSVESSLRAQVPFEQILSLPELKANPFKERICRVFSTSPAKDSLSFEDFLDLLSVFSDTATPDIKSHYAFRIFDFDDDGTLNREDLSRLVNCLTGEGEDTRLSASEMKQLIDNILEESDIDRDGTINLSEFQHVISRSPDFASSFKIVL

The test has as its target Calcium and integrin-binding protein 1 (Homo sapiens) (UniProt Q99828). Kind of test: Primary qHTS for Identification of Calcium Integrin Binding Protein 1 (CIB1) Competitor (AID 1508620). As to conditions: CIB1-GST / FITC-alphaIIb peptide fluorescence polarization; series mostly up to 114 µM. Summed up:
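Fluorescence polarization competition: CIB1-GST (1 uM final) preincubated with compound 15 min at room temperature, then FITC-labeled alphaIIb peptide (100 nM final) added for another 15 min. Polarization read at Ex 480/Em 540.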
For `N#Cc1nc(NCC(F)F)c2ncn(-c3cc(F)cc(F)c3)c2n1`, the Potency result was “inactive”.
Consider `Cc1noc(C)c1-c1ccc2ncnc(NCC3CCN(C)CC3)c2c1`, for which the Potency result is “inactive”.
For `Cc1cc2c(s1)c1cnn(Cc3c(F)ccc(F)c3Cl)c(=O)c1n2C`, the Potency result is “inactive”.
On to `O=C(Cc1ccc(Cl)c(Cl)c1)Nc1ccc([S+](=O)([O-])Nc2ccccn2)cc1`, for which the Potency result was “inactive”.
Turning to `COc1ccc(C2=Nn3c(nnc3-c3ccccc3OC)SC2)c(OC)c1`, the Potency result is “inactive”.
`O=C(CN1C(=O)N/C(=C\c2cccn2-c2cccc(C(=O)O)c2)C1=O)Nc1ccc(Cl)cc1`: the Potency result was “inactive”.
As for `NC(=O)C1CCN(c2nc(-c3ccc4ccccc4c3)cs2)CC1`, the entry is “inactive”.
Take `Cc1csc(CNc2ncnc3ccc(-c4ccco4)cc23)c1`: the Potency result is “inactive”.
To `Nc1nnc(-c2cccc3ccccc23)o1` belongs “inactive”; to `O=C1CCc2cc(S(=O)(=O)Nc3cccc(Br)c3)ccc2N1`, “inactive”.
In the case of `COc1cc(OC)c(C(CC(=O)N2CC(C)CC(C)C2)c2ccc3c(c2)OCO3)c(OC)c1` (stereo not given), the Potency entry is “inactive”.
For the compound `O=C(Nc1cccc(Cc2ccccc2)n1)c1ccc(-c2cccc([N+](=O)[O-])c2)o1`, the Potency entry is “inactive”.
For `Cc1cc(C)nc(NC(=S)N2CCN(c3ccc(F)cc3F)CC2)c1`, the Potency entry was “inactive”.
`Cc1ccc(OCCn2c(CCNC(=O)c3cccnc3)nc3ccccc32)cc1`: the Potency result was “inactive”.
Consider `c1nc(N2CCCCC2)c2cc(-c3ccc4c(c3)OCO4)ccc2n1`, for which the Potency result is “inactive”.
As to `Cc1nnc(-c2cnn(C)c2N)n1CCCc1ccccn1`, the Potency result is “inactive”.
As to `NC(=O)C1CCN(c2ncc(-c3ccc(Cl)cc3)s2)CC1`, the Potency result is “inactive”.
With `Cc1nc(CNc2ncnc3ccc(-c4sc(C)nc4C)cc23)cs1`, the Potency entry was “inactive”.
As to `O=S(=O)(c1ccccc1)N1CCN(c2nccc(-c3cccs3)n2)CC1`, the Potency entry was “inactive”.
Regarding `COc1cccc(-c2csc3ncnc(Sc4nnnn4C)c23)c1`, the Potency entry is “inactive”.
For `N#CN/C(=N\c1nnc(-c2ccncc2)s1)Nc1ccc(F)c(C(F)(F)F)c1`, the Potency entry was “inactive”.
As for `CCOC(=O)C1CCN(c2ncc(-c3ccc4c(c3)OCCCO4)s2)CC1`, the Potency result is “inactive”.
As for `Cc1cc2c(s1)c1cnn(Cc3cc(F)ccc3C)c(=O)c1n2C`, the Potency result is “inactive”.
`COc1cc(-c2ccc3ncnc(NCc4cccs4)c3c2)cc(OC)c1OC`: the Potency entry is “inactive”.
On to `COC(=O)c1cncc(NC(=O)c2cccs2)c1`, for which the Potency result was “inactive”.
Consider `Cc1ccccc1-c1ccc(NC(=O)c2cccs2)cn1`, for which the Potency result is “inactive”.
As for `COc1ccc(C2Nc3ccccc3C(=O)N2Cc2cccc(-c3ccccc3)c2)cc1COc1ccc(NC(C)=O)cc1` (stereo not given), the entry is “inactive”.
As for `OC(c1ccccc1)(c1ccccc1)c1cnc2ccccn12`, the Potency result was “inactive”.
Consider `O=C1c2ccccc2NC(c2ccc(-c3cccs3)o2)N1O` (stereo not given), for which the Potency entry was “inactive”.
As to `COc1ccc(O)c(CNc2ccc(S(=O)(=O)Nc3nccs3)cc2)c1`, the Potency entry was “inactive”.
To `Cc1ccc(-c2nc(NCC(=O)Nc3cccc(C(=O)O)c3)c3ccccc3n2)cc1` belongs “inactive”; to `CC(=O)Nc1sc2c(c1-c1nc3ccccc3s1)CCN(C1COC1)C2`, 14.1 µM (active).
Regarding `c1ccc(-n2cc(-c3nnc4n3CCCCC4)c3ccccc32)cc1`, the Potency result is “inactive”.
Regarding `Cc1ccc(NS(=O)(=O)c2ccc3c(c2)CCC(=O)N3)cc1`, the Potency entry is “inactive”.
As for `Cc1cc2c(s1)c1cnn(Cc3cccc4cccnc34)c(=O)c1n2C`, the entry is “inactive”.
For the compound `Cc1ccc(-n2c(=O)ccc(=O)n2CC(=O)NCCc2ccccc2)cc1`, the Potency entry is “inactive”.
As for `CC(=O)Nc1ccc(OCc2cccc(-c3nc4ccccc4c(=O)n3Cc3ccco3)c2)cc1`, the entry is “inactive”.
As for `N#Cc1ccc(-c2ccc(CNc3ccc(N4CCN5CCCCC5C4)cc3)o2)cc1` (stereo not given), the entry is “inactive”; as for `Cc1cnc(-c2ccccc2C(C)C)nc1NCc1ccc(-c2cccnc2)cc1`, “inactive”.
Consider `COc1ccc(C2c3ccc(OCc4ccccc4)cc3Oc3ncn(CCN4CCOCC4)c(=N)c32)cc1OC` (stereo not given), for which the Potency result is “inactive”.
